Source: PubChem BioAssay (NCATS)
Inconclusive results are not listed. Calls of active or inactive are those of the source. Unless noted, the call rests on the fitted dose curve; in most records, active means well fitted curve in the direction sought with a large enough effect; inconclusive means small, poorly fitted or top-dose-only effect, or another doubt; inactive means no such curve, though single readings can be large; an effect the other way counts as inactive or inconclusive.

Experiments:
[1] = qHTS for Inhibitors of Plasmodium falciparum (DD2) proliferation (AID 504314);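 further: parasite DNA measured by SYBR Green fluorescence after red cell lysis; plate controls were DMSO vehicle for no effect and artemisinin wells for full effect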
Outline: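 Erythrocytes infected with P. falciparum Dd2 (0.3% parasitemia, 2.5% hematocrit) exposed to compound 72 h at 37C, 5% CO2. Parasite DNA quantified by SYBR Green fluorescence after saponin/Triton lysis overnight; normalized to 0.29 uM artemisinin and DMSO.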

[2] = qHTS for Inhibitors of Plasmodium falciparum (GB4) proliferation (AID 504315);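 further: 0% = DMSO vehicle and -100% = 0.29 µM artemisinin control; nearly all actives have a fitted effect of over 50% in size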
Outline: (§1)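 Erythrocytes infected with P. falciparum line (0.3% parasitemia, 2.5% hematocrit final) incubated with compounds 72 h at 37 °C, 5% CO2; SYBR Green lysis buffer added, fluorescence read next day. Normalized to 0.29 uM artemisinin and DMSO.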

[3] = qHTS for Inhibitors of Plasmodium falciparum (7G8) proliferation (AID 504316);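 further: series mostly up to about 6.7 µM; 0% = DMSO vehicle and -100% = 0.29 µM artemisinin full kill; nearly all actives have a fitted effect of over 65% in size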
Outline: as §1

[4] = qHTS for Inhibitors of Plasmodium falciparum (HB3) proliferation (AID 504318);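 further: 0% = DMSO vehicle and -100% = artemisinin control; nearly all actives have a fitted effect of over 60% in size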
Outline: as §1

[5] = qHTS for Inhibitors of Plasmodium falciparum (CP250) proliferation (AID 504320);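 further: plate controls were DMSO vehicle for no effect and 0.29 µM artemisinin control for full effect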
Outline: as §1

[6] = target: Atrial natriuretic peptide receptor 1 (Homo sapiens) (UniProt P16066); assay: Natriuretic polypeptide receptor (hNpr1) antagonism - Pilot CMLD screen (AID 1347052; calls by dose curve;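 further: cGMP level read as GloSensor luciferase luminescence after agonist stimulation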; further: potency means the concentration at half of the fitted maximal effect)
Chain of Atrial natriuretic peptide receptor 1 (Homo sapiens) (P16066 whole entry, looked up): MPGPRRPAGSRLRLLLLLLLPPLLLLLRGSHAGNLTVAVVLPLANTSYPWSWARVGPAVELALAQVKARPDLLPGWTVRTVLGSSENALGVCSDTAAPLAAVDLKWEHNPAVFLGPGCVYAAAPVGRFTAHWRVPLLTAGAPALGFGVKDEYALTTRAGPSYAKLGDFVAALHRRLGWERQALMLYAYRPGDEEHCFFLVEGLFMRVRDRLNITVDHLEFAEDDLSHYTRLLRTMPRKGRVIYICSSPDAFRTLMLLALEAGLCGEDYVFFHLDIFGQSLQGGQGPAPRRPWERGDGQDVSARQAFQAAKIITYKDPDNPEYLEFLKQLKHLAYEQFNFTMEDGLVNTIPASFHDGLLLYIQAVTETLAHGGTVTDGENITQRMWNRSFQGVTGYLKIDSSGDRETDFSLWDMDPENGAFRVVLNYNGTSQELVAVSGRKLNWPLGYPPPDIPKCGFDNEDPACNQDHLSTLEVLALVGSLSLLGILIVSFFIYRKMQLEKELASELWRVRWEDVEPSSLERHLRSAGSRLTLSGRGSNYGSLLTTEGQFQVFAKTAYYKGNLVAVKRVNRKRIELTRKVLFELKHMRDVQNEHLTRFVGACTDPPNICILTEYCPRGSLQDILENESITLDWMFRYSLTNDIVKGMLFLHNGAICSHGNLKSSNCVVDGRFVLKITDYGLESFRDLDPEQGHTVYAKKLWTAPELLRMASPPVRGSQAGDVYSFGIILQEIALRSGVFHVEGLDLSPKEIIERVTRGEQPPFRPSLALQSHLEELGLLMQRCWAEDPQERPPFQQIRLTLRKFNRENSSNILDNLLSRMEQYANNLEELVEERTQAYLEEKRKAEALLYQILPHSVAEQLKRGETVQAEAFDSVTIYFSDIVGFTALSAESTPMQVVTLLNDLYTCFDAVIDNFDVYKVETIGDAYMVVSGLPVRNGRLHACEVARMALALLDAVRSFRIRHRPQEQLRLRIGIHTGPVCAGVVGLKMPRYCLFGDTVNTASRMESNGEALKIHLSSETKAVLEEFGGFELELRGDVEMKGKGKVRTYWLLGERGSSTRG

CC(=CCO)CCO
inactive: Potency [1] | Potency [2] | Potency [3] | Potency [4] | Potency [5] | Potency [6]

COC[C@H]1O[C@]2(c3ccccc3)CO[C@@H]1[C@@H](C=Cc1ccccc1)C2
inactive: Potency [1] | Potency [2] | Potency [3] | Potency [4] | Potency [5] | Potency [6]

COC(=O)C1=C(C(=O)OC)[C@@H]2N(C)c3ccccc3[C@@]23C[C@@H](C(=O)OC)N(C(=O)c2cc(C)oc2C)C3=N1
inactive: Potency [1] | Potency [2] | Potency [3] | Potency [4] | Potency [5] | Potency [6]

CO[C@H](C1CCCCC1)[C@H](C)C=CCC(=O)OCCCc1ccccc1
inactive: Potency [1] | Potency [2] | Potency [3] | Potency [4] | Potency [5] | Potency [6]

CC#CCN1C(=O)NC(c2ccccc2)C(C(=O)OC)=C1C (centres undefined)
inactive: Potency [1] | Potency [2] | Potency [3] | Potency [4] | Potency [5] | Potency [6]

COC(=O)C1=C(C(=O)OC)[C@@H]2N(C)c3ccccc3[C@@]23C[C@@H](C(=O)OC)N(C(=O)c2ccco2)C3=N1
inactive: Potency [1] | Potency [2] | Potency [3] | Potency [4] | Potency [5] | Potency [6]

COC(=O)C1=C(C(=O)OC)[C@@H]2N(C)c3ccccc3[C@@]23C[C@@H](C(=O)OC)N(C(=O)c2cccs2)C3=N1
inactive: Potency [1] | Potency [2] | Potency [3] | Potency [4] | Potency [5] | Potency [6]

CC(C)CON=C1C[C@@H](O)[C@@H](O)[C@@H]2[C@H]3C(=O)N(c4ccc(F)cc4F)C(=O)[C@@H]3CC[C@H]12
inactive: Potency [1] | Potency [2] | Potency [3] | Potency [4] | Potency [5] | Potency [6]

CCOC(=O)CNC(=O)O[C@@H]1C(=O)c2cc(OC)ccc2O[C@H]1c1cccc(OC)c1
inactive: Potency [1] | Potency [2] | Potency [3] | Potency [4] | Potency [5] | Potency [6]

C[C@@H]1C[C@](C)(C(=O)c2ccc3c(c2)OCO3)C=C1c1ccc2c(c1)OCO2
inactive: Potency [1] | Potency [2] | Potency [3] | Potency [4] | Potency [5] | Potency [6]

CCCC[C@]12Cc3cc(C#N)ccc3[C@H](O1)c1c(c3cc(F)ccc3oc1=O)O2
inactive: Potency [1] | Potency [2] | Potency [3] | Potency [4] | Potency [5] | Potency [6]

C=CCN1c2ccccc2[C@]23CCC(=O)N(CC(=O)OC)C2=NC(C(=O)OC)=C(C(=O)OC)[C@H]13
inactive: Potency [1] | Potency [2] | Potency [3] | Potency [4] | Potency [5] | Potency [6]

CC(=O)OC[C@H]1O[C@@H](ON=C2C[C@@H](O)[C@@H](O)[C@@H]3[C@H]4C(=O)N(Cc5ccccc5)C(=O)[C@@H]4CC[C@@H]23)[C@H](OC(C)=O)[C@@H](OC(C)=O)[C@H]1OC(C)=O
inactive: Potency [1] | Potency [2] | Potency [3] | Potency [4] | Potency [5] | Potency [6]

C=CC[C@@H]1C=C[C@@H](OC(=O)OCC)[C@@H](COC(=O)OCC)O1
inactive: Potency [1] | Potency [2] | Potency [3] | Potency [4] | Potency [5] | Potency [6]

CC(CCN1CCCCc2nc(C)c(C)cc21)=NOC[C@@H](O)[C@H]1O[C@@H]2OC(C)(C)O[C@H]2[C@@H]1O
inactive: Potency [1] | Potency [2] | Potency [3] | Potency [4] | Potency [5] | Potency [6]

C#CCNC(=O)[C@H]1C=C(OC)C(=O)C[C@H]2c3ccccc3C[C@]12C
inactive: Potency [1] | Potency [2] | Potency [3] | Potency [4] | Potency [5] | Potency [6]

CC(=O)[C@H]1[C@H](CCc2ccccc2)NC(=O)N(Cc2ccccc2)[C@@H]1C
inactive: Potency [1] | Potency [2] | Potency [3] | Potency [4] | Potency [5] | Potency [6]

COc1cc2c(cc1OC)[C@@H]1O[C@](c3ccsc3)(C2)OC2=C1C(=O)OC1(CCCCC1)C2
inactive: Potency [1] | Potency [2] | Potency [3] | Potency [4] | Potency [5] | Potency [6]

C#CCCCON=C1C[C@@H](O)[C@H](O)[C@H]2[C@@H]3C(=O)N(c4ccc(F)cc4F)C(=O)[C@@H]3CC[C@@H]12
inactive: Potency [1] | Potency [2] | Potency [3] | Potency [4] | Potency [5]
active: Potency [6] 422 nM

Cc1ccc(C#C[C@@H]2C=C[C@H](Oc3ccc4c(c3)OCO4)[C@@H](CO)O2)c(C)c1
inactive: Potency [1] | Potency [2] | Potency [3] | Potency [4] | Potency [5] | Potency [6]

CCOC(=O)NN=C1C[C@@H](O)[C@@H](O)[C@@H]2[C@H]3C(=O)N(Cc4ccccc4)C(=O)[C@@H]3CC[C@@H]12
inactive: Potency [1] | Potency [2] | Potency [3] | Potency [4] | Potency [5] | Potency [6]

C=CC1=C2C=C(C3CC3)N(Cc3ccccc3)C=C2C(=O)C(C)(OC(=O)c2ccco2)C1=O (centres undefined)
inactive: Potency [1] | Potency [2] | Potency [3] | Potency [4] | Potency [5] | Potency [6]

C[C@H]1Cc2c(-c3ccccc3)nc3c(c2CO1)CN(C(=O)Nc1cccc(C#N)c1)CC3
inactive: activity, negative = inhibition [1] -4.46% [at 1.12 µM] | Potency [2] | Potency [3] | Potency [4] | Potency [5] | Potency [6]

COC(=O)N[C@H](C(C(=O)OC)=C(C)NCc1ccccc1)c1cccs1
inactive: Potency [1] | Potency [2] | Potency [3] | Potency [4] | Potency [5] | Potency [6]
